High-throughput results as filed in PubChem BioAssay.
TIM10 inh – TIM10 yeast growth inhibition. AID 463195. S. cerevisiae TIM10 strain growth, BacTiter-Glo luminescence, 24 h. inhibition, % at 10 µM. 330,000 tested, 1.4% active;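 active means inhibition of 40% or more at the single tested concentration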;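 further: wild-type TIM10 isogenic control strain grown at permissive 25 °C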
SKKanGAS inh – blocks kanamycin growth of S. pyogenes SKKanGAS strain; inhibition, % at 7.5 µM; 300,000 tested, 1.3% active; BacTiter-Glo, 6 h; AID 1662;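 active means mean replicate score, as percent of positive control median, at least 50; inconclusive means mean below 50 but one replicate at or above 50; inactive means mean and every replicate below 50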;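 further: strain carries kanamycin resistance gene driven by streptokinase promoter and grows in 40 µg/ml kanamycin; loss of luminescence reflects streptokinase promoter inhibition or plain growth inhibition; 0% = median of DMSO wells and 100% = positive control at its reference dose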
tim23-1 inh – inhibits growth of tim23-1 mutant yeast | S. cerevisiae tim23-1 growth, BacTiter-Glo luminescence, 24 h | inhibition, % at 20 µM | 330,000 tested, 1.3% active | AID 463212;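 active means growth inhibition of the mutant yeast at or above 50%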;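 further: temperature-sensitive mutant grown at 25 °C; plate controls were DMSO-treated mutant yeast for no effect and medium wells lacking yeast for full effect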
PfHsp90 set2 – inhibits growth of yeast expressing Plasmodium falciparum Hsp90; S. cerevisiae expressing PfHsp90, BacTiter-Glo ATP, 48 h; yeast lacking PDR1 and PDR3 efflux regulators; inhibition, % at 9.4 µM; 310,000 tested, 0.32% active;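 active means every replicate shows inhibition above about 80%, whatever the replicate mean, limit read from the data; inconclusive means mean inhibition reaches the set limit but some replicate falls short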;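 further: 0% = DMSO neutral controls and 100% = 20 µM radicicol positive controls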
EBI2 antag – antagonists of human EBI2 receptor. EBI2 beta-arrestin recruitment, luminescence, 7a,25-OHC stimulated. AID 651636. P32249. 360,000 tested, 0.81% active. inhibition, % at 5 µM; in the data active means inhibition above about 38%;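 further: enzyme fragment complementation signal reports receptor beta-arrestin coupling in cells; 0% = agonist plus DMSO wells and 100% = wells without agonist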
Target sequence (P32249 whole entry, looked up, the tested form may be a part): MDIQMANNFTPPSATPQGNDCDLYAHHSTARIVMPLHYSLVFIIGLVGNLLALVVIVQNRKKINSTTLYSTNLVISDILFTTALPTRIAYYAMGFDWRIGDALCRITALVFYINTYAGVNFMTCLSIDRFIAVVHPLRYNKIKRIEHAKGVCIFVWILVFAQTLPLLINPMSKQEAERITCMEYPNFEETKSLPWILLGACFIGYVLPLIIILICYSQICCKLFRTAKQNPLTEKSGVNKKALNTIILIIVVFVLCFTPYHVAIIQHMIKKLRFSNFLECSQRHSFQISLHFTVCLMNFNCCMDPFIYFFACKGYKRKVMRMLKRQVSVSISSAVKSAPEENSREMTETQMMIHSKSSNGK
tim10-1 inh – inhibits growth of tim10-1 mutant yeast; S. cerevisiae tim10-1 ts strain growth, BacTiter-Glo, 24 h; inhibition, % at 20 µM; 330,000 tested, 2.2% active; AID 463190;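 active means inhibition of at least 40%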;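 further: mutant grown at 25 °C; 0% = DMSO wells with yeast and 100% = wells holding no yeast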
tim10-1 confirm – tim10-1 yeast growth inhibition, confirmed | shares compounds with tim10-1 inh | S. cerevisiae tim10-1 ts strain growth, BacTiter-Glo, 24 h | inhibition, % at 20 µM | 7,400 tested, 56% active | AID 463213;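 active means inhibition of yeast growth at or above a set limit in either of two repeat tests at 20 µM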;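 further: tim10-1 mutant grown at permissive 25 °C to find synthetic lethal compounds; 0% = DMSO yeast wells and 100% = medium wells without yeast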
tim10 confirm – TIM10 yeast growth inhibition, confirmed; shares compounds with TIM10 inh; S. cerevisiae tim10 strain growth, BacTiter-Glo luminescence, 24 h; inhibition, % at 10 µM; 4,600 tested, 63% active;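 active means inhibition of yeast growth at or above a set limit in either of two replicates at 10 µM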;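 further: this counterscreen used the strain with wild-type TIM10; 0% = yeast with DMSO and 100% = medium wells lacking yeast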
The depositor's hits bear a star. This is a sample that favours compounds with a hit; in the whole collection about 4.7% have one here.

What do the screens show for `O=C(c1ccc(N2CCN(S(=O)(=O)c3ccccc3)CC2)c([N+](=O)[O-])c1)N1CCOCC1`?
TIM10 inh: 4; SKKanGAS inh: 12; tim23-1 inh: 12; PfHsp90 set2: -23; EBI2 antag: 5; tim10-1 inh: 9

How did O=S(=O)(Nc1cccc2ncccc12)c1cccs1 do in these assays?
TIM10 inh: 43*; SKKanGAS inh: 87*; tim23-1 inh: 40; PfHsp90 set2: -101; EBI2 antag: 60*; tim10-1 inh: 31; tim10 confirm: 48*

What do the screens show for `O=C(Nc1ccccn1)c1ccc([N+](=O)[O-])o1`?
TIM10 inh: 44*; SKKanGAS inh: -2; tim23-1 inh: 46; PfHsp90 set2: 0; EBI2 antag: 5; tim10-1 inh: 44*; tim10-1 confirm: 39*; tim10 confirm: 35*

Results for CCCCc1ccc(NC(=S)NCc2cccs2)cc1 ?
TIM10 inh: 40*; SKKanGAS inh: 10; tim23-1 inh: 40; EBI2 antag: 3; tim10-1 inh: 46*; tim10-1 confirm: 43*; tim10 confirm: 35*

How did Oc1ccc(/C=N/Nc2nccnc2Cl)c(O)c1 do in these assays?
TIM10 inh: 70*; SKKanGAS inh: 10; tim23-1 inh: 47; PfHsp90 set2: -7; EBI2 antag: -13; tim10-1 inh: 61*; tim10-1 confirm: 28*; tim10 confirm: 54*

Results for O=C(/C=C/c1ccc(N2CCC(c3ccccc3)=N2)cc1)c1ccccc1 ?
TIM10 inh: 43*; SKKanGAS inh: -5; tim23-1 inh: 12; tim10-1 inh: 41*; tim10-1 confirm: 25; tim10 confirm: 24

Results for Cc1ccccc1OCC(=O)Nc1ccc(Cc2ccncc2)cc1 ?
TIM10 inh: 41*; SKKanGAS inh: -21; tim23-1 inh: 36; PfHsp90 set2: -1; EBI2 antag: 11; tim10-1 inh: 42*; tim10-1 confirm: 40*; tim10 confirm: 20

Results for CCOC(=O)/C(=N\Nc1ccccc1)P(=O)(c1ccccc1)c1ccccc1 ?
TIM10 inh: 19; SKKanGAS inh: -5; tim23-1 inh: 14; PfHsp90 set2: 2; EBI2 antag: -15; tim10-1 inh: 12

How did CCOC(=O)c1sc2nc(C)nc(SC(C)C(=O)NC3CC3)c2c1C (centres undefined) do in these assays?
TIM10 inh: -4; tim23-1 inh: 10; PfHsp90 set2: 1; EBI2 antag: 5; tim10-1 inh: -2

Results for O=S(=O)(NCCSCc1ccc(Cl)cc1Cl)c1ccc2c(c1)OCCO2 ?
TIM10 inh: 19; SKKanGAS inh: -10; tim23-1 inh: 28; PfHsp90 set2: -26; EBI2 antag: 3; tim10-1 inh: 45*; tim10-1 confirm: 34*

Results for S=C(NCCSCc1ccc(Cl)cc1Cl)Nc1ccccc1 ?
TIM10 inh: 59*; SKKanGAS inh: 56*; tim23-1 inh: 0; PfHsp90 set2: -20; EBI2 antag: 14; tim10-1 inh: 48*; tim10-1 confirm: 45*; tim10 confirm: 53*

How did Cc1ccc2cc(C)c(N3CCN(c4ccccn4)CC3)nc2c1 do in these assays?
TIM10 inh: 43*; SKKanGAS inh: 0; tim23-1 inh: 41; PfHsp90 set2: 19; EBI2 antag: 11; tim10-1 inh: 53*; tim10-1 confirm: 34*; tim10 confirm: 38*

How did Cc1ccc(O)c(C(=O)C=Cc2ccccc2)c1 do in these assays?
PfHsp90 set2: -8; EBI2 antag: 15

Results for CC(=O)Nc1cccc(NC(=O)CSc2nccn2Cc2ccccc2)c1 ?
TIM10 inh: 2; SKKanGAS inh: -2; tim23-1 inh: 12; PfHsp90 set2: 21; EBI2 antag: 2; tim10-1 inh: 6

Results for Cc1cccc(NC(=O)CSc2nnc(CNC(=O)c3cccs3)o2)c1C ?
TIM10 inh: 1; SKKanGAS inh: 0; tim23-1 inh: 13; PfHsp90 set2: -8; EBI2 antag: 2; tim10-1 inh: 5

What do the screens show for `NC(=S)Nc1ccc(Cl)c(Cl)c1`?
TIM10 inh: 14; SKKanGAS inh: -4; tim23-1 inh: 8; PfHsp90 set2: 19; EBI2 antag: -2; tim10-1 inh: 11

What do the screens show for `CCOC(=S)N/C(=N\S(=O)(=O)c1ccc(C)cc1)c1ccccc1`?
TIM10 inh: -3; SKKanGAS inh: -1; tim23-1 inh: 8; PfHsp90 set2: -11; EBI2 antag: -5; tim10-1 inh: 7

How did Cc1csc(NC(=O)c2ccc(Cn3nc(C)c(Br)c3C)o2)n1 do in these assays?
TIM10 inh: 14; SKKanGAS inh: 7; tim23-1 inh: 49; PfHsp90 set2: -4; EBI2 antag: -2; tim10-1 inh: 26

How did Cc1ccc(F)c([C@H]2[C@H]3C=CC[C@@H](C)[C@@H]3C(=O)N2Cc2ccccc2)c1 do in these assays?
TIM10 inh: 45*; SKKanGAS inh: 35; tim23-1 inh: 48; PfHsp90 set2: -32; EBI2 antag: 7; tim10-1 inh: 50*; tim10-1 confirm: 28; tim10 confirm: 35*

Results for CCOC(=O)/C(=C/c1c(C)n(C)c2ccc([N+](=O)[O-])cc12)C(C)=O ?
TIM10 inh: 54*; SKKanGAS inh: -2; tim23-1 inh: 49; PfHsp90 set2: 10; EBI2 antag: 22; tim10-1 inh: 58*; tim10-1 confirm: 37*; tim10 confirm: 40*

How did CN(C)C1CN(Cc2cn(Cc3cccc(C(F)(F)F)c3)nn2)S(=O)(=O)C1 (centres undefined) do in these assays?
EBI2 antag: -11

How did Cc1ccc(/C=C/C(=O)Nn2cnnc2)cc1 do in these assays?
TIM10 inh: 42*; SKKanGAS inh: 2; tim23-1 inh: 45; PfHsp90 set2: 16; EBI2 antag: 2; tim10-1 inh: 56*; tim10-1 confirm: 27; tim10 confirm: 39*

Results for C/C(=N\NC(=O)c1ccccc1Cl)c1ccccn1 ?
TIM10 inh: -1; SKKanGAS inh: 41; tim23-1 inh: -9; PfHsp90 set2: 0; EBI2 antag: 32; tim10-1 inh: -10
